Data published in PubChem BioAssay AID1159580 (chemical genetic matrix, 2015).
Among all 5,500 compounds or so, about 2,000 (36%) were called active. About 18% were inconclusive and are not listed. Rule as the data show it: active = normalized growth mostly below about 0.91 (no sharp cut-off); inconclusive = no clear call, values can overlap the other calls; inactive = mostly above about 0.92. The list shows a part of the results.

Test: chemical genetic growth profiling, strain panel (AID 1159580);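 also: tested at 20 µM; growth read once vehicle control cultures reached saturation at 30 °C; 1 = growth at the plate median or of vehicle wells; lower values mean less growth of the strain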
Settings: S. cerevisiae deletion strains, growth OD

Measured: normalized growth

COc1cc(OC)c2c(=O)c(-c3ccccc3)c(C)oc2c1OC
inactive: locus YAL013W, strain DEP1, active compounds read low 1.01 | locus YAL021C, strain ccr4, active compounds read low 0.984 | locus YAL026C, strain drs2, active compounds read low 0.986 | locus YAL030W, strain snc1, active compounds read low 0.976 | locus YBL061C, strain skt5, active compounds read low 0.975 | locus YBR009C, strain hhf1, active compounds read low 0.953 | locus YBR021W, strain FUR4, active compounds read low 1 | locus YBR023C, strain chs3, active compounds read low 0.987 | locus YBR171W, strain sec66, active compounds read low 0.984 | locus YBR229C, strain ROT2, active compounds read low 1 | locus YBR231C, strain swc5, active compounds read low 0.993 | locus YBR279W, strain paf1, active compounds read low 0.986 | locus YCL011C, strain gbp2, active compounds read low 0.973 | locus YCL016C, strain dcc1, active compounds read low 0.987 | locus YCL029C, strain bik1, active compounds read low 1 | locus YCL061C, strain MRC1, active compounds read low 0.988 | locus YCL069W, strain vba3, active compounds read low 0.974 | locus YCR088W, strain abp1, active compounds read low 0.988 | locus YDL005C, strain med2, active compounds read low 0.973 | locus YDL035C, strain GPR1, active compounds read low 1.02 | locus YDL040C, strain nat1, active compounds read low 0.985 | locus YDL074C, strain BRE1, active compounds read low 1.02 | locus YDL101C, strain DUN1, active compounds read low 1.01 | locus YDL134C, strain PPH21, active compounds read low 1 | locus YDL185W, strain tfp1, active compounds read low 1 | locus YDL192W, strain arf1, active compounds read low 0.995 | locus YDR001C, strain nth1, active compounds read low 0.987 | locus YDR069C, strain doa4, active compounds read low 0.966 | locus YDR101C, strain arx1, active compounds read low 0.984 | locus YDR137W, strain rgp1, active compounds read low 0.955 | locus YDR150W, strain NUM1, active compounds read low 1.02 | locus YDR159W, strain sac3, active compounds read low 0.973 | locus YDR162C, strain NBP2, active compounds read low 1.02 | locus YDR195W, strain ref2 0.921 | locus YDR297W, strain sur2, active compounds read low 0.988 | locus YDR318W, strain mcm21, active compounds read low 0.995 | locus YDR334W, strain swr1, active compounds read low 0.981 | locus YDR335W, strain msn5, active compounds read low 0.997 | locus YDR388W, active compounds read low 0.988 | locus YDR392W, strain spt3, active compounds read low 0.925 | locus YDR502C, strain sam2, active compounds read low 0.997 | locus YEL003W, strain gim4, active compounds read low 0.987 | locus YEL037C, strain rad23, active compounds read low 0.981 | locus YEL061C, strain CIN8 (second series), active compounds read low 0.967 | locus YEL061C, strain CIN8, active compounds read low 1.01 | locus YER015W, strain faa2, active compounds read low 0.981 | locus YER016W, strain bim1, active compounds read low 0.986 | locus YER110C, active compounds read low 0.994 | locus YER111C, strain swi4, active compounds read low 0.971 | locus YER155C, strain BEM2 (second series), active compounds read low 0.978 | locus YER155C, strain BEM2, active compounds read low 1.01 | locus YER167W, strain BCK2, active compounds read low 1 | locus YFR010W, strain ubp6, active compounds read low 0.98 | locus YGL078C, strain dbp3, active compounds read low 0.998 | locus YGL086W, strain mad1, active compounds read low 1 | locus YGL167C, strain pmr1, active compounds read low 0.97 | locus YGL173C, strain kem1, active compounds read low 0.99 | locus YGL227W, strain vid30, active compounds read low 0.961 | locus YGL240W, strain doc1, active compounds read low 0.977 | locus YGL248W, strain PDE1, active compounds read low 1 | locus YGL253W, strain hxk2, active compounds read low 0.994 | locus YGR078C, strain PAC10, active compounds read low 1.01 | locus YGR135W, strain pre9, active compounds read low 0.993 | locus YGR229C, strain SMI1, active compounds read low 1.03 | locus YGR252W, strain gcn5, active compounds read low 0.943 | locus YHR013C, strain ard1, active compounds read low 0.94 | locus YHR027C, strain rpn1, active compounds read low 0.987 | locus YHR030C, strain SLT2, active compounds read low 1.01 | locus YHR079C, strain IRE1 (second series), active compounds read low 0.989 | locus YHR094C, strain hxt1, active compounds read low 0.993 | locus YHR129C, strain ARP1, active compounds read low 1 | locus YHR142W, strain chs7, active compounds read low 1.01 | locus YHR200W, strain rpn10, active compounds read low 0.997 | locus YIL066C, strain RNR3, active compounds read low 1.01 | locus YIL073C, strain SPO22, active compounds read low 0.999 | locus YIL125W, strain kgd1, active compounds read low 0.997 | locus YIR030C, strain dcg1, active compounds read low 1 | locus YJL092W, strain hpr5, active compounds read low 0.987 | locus YJL095W, strain BCK1, active compounds read low 1.01 | locus YJL115W, strain asf1, active compounds read low 1 | locus YJL129C, strain trk1, active compounds read low 0.946 | locus YJL134W, strain LCB3, active compounds read low 1.01 | locus YJL154C, strain vps35, active compounds read low 0.985 | locus YJL164C, strain tpk1, active compounds read low 1 | locus YJL166W, strain qcr8, active compounds read low 0.98 | locus YJL168C, strain set2, active compounds read low 0.997 | locus YJL187C, strain SWE1 (second series), active compounds read low 1.01 | locus YJL187C, strain SWE1, active compounds read low 0.987
